Our source for the growth inhibition and condensed nuclei values is PubChem BioAssay AID772 (SRMLSC, 2007).

Screen size: about 3,300 compounds; about 20 (0.6%) were called active.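 The calls were made as follows: active = growth inhibition above 90%, meaning viable cell count cut by more than 90% versus vehicle controls; inactive = growth inhibition below 90%.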 This excerpt belongs to a sample that is enriched for actives.

The test is described as follows: HT29 colon tumor cell growth inhibition, primary screen, imaging, high content imaging, 72 h, CellTiter-Glo (AID 772).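 As to condensed nuclei: condensed means nuclear area below control median minus 1.5 SD.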 As to conditions: HCS imaging cell count, at 10 µM, stronger effect = higher value; for condensed nuclei: measured here: percent cells with condensed nuclei.
[1] abbreviates: measured here: ATP CellTiter-Glo viability.

Regarding `CCOC(=O)CNS(=O)(=O)c1cc(-c2n[nH]c(=O)c3ccccc23)ccc1C`, the growth inhibition was -38.6% (inactive) and the condensed nuclei is 6.33%. For the same compound, the growth inhibition under setting [1] is -21.1%.
For `N#C/C(=N\O)c1nc(-c2ccccc2)cs1`, in that order: -131% (inactive), 3.16% and -49.8%.
In the case of `Cc1nc2sccn2c(=O)c1CCN1CCC(=C(c2ccccc2)c2ccc(F)cc2)CC1`, the growth inhibition is 29.7% (inactive) and the condensed nuclei stood at 5.93%. For the same compound, the growth inhibition under setting [1] is 6.78%.
Take `Cc1ccc(C2/C(=C(/O)c3cnn(-c4ccccc4)c3C)C(=O)C(=O)N2CCN2CCOCC2)o1` (centres undefined): the growth inhibition is -41.7% (inactive) and the condensed nuclei is 5.65%. Also, the growth inhibition under setting [1] was -16.4%.
The corresponding values for `Fc1ccc2[nH]c3c(N4CCN(Cc5ccc6c(c5)OCO6)CC4)ncnc3c2c1` are 92% (active), 24.5% and 96.7%.
On to `CCCCCC1CC(CC#CCN2CCOCC2)C(=O)O1` (centres undefined), for which the growth inhibition is -6.01% (inactive) and the condensed nuclei came to 3.8%. For the same compound, the growth inhibition under setting [1] is -22.1%.
With `COc1cc2c(C(=O)N3CCN(c4ccccc4)CC3)c(C)oc2cc1Br`, the growth inhibition was -0.57% (inactive) and the condensed nuclei worked out at 5.92%. The growth inhibition under setting [1] was determined as -11.3%.
As to `S=C(N=Nc1ccccc1)NNc1ccccc1`, the growth inhibition is 5.63% (inactive) and the condensed nuclei was found to be 9.9%. Besides, the growth inhibition under setting [1] is 9.94%.
For `Cn1c(OCc2ccco2)nc2c1c(=O)n(Cc1ccc(Cl)c(Cl)c1)c(=O)n2C`, in that order: -4.69% (inactive), 6.05% and -10%.
Turning to `Cc1ccccc1N1C(=O)CC(Sc2nnc(-c3ccccc3)o2)C1=O` (centres undefined), the growth inhibition was -77.9% (inactive) and the condensed nuclei was found to be 3.38%. In addition, the growth inhibition under setting [1] was found to be -47.7%.
On to `CC(C)CC(NC(=O)OC(C)(C)C)C(=O)NCc1ccccc1` (centres undefined), for which the growth inhibition is 9.38% (inactive) and the condensed nuclei was 1.7%. Besides, the growth inhibition under setting [1] is -13%.
The corresponding values for `N#Cc1c(N)nc(SCC(=O)NCCc2ccccc2)c(C#N)c1-c1cccs1` are 31.9% (inactive), 7.98% and 4.22%.
With `COc1cccc(OC)c1OCCN1CCN(C(=O)c2ccco2)CC1`, the growth inhibition is 18.1% (inactive) and the condensed nuclei was 3.57%. In addition, the growth inhibition under setting [1] was 7.71%.
On to `CC1(C)Cc2c(sc3nc(SCC#N)n(C4CCCCC4)c(=O)c23)CO1`, for which the growth inhibition was 25.6% (inactive) and the condensed nuclei came to 3.8%. For the same compound, under setting [1], the growth inhibition is 23.5%.
Turning to `CCOC(=O)c1c(C)n(C)c2ccc(O)c(S(=O)(=O)c3ccccc3)c12`, the growth inhibition is 0.86% (inactive) and the condensed nuclei turned out to be 2.84%. Besides, the growth inhibition under setting [1] is -12.9%.
The corresponding values for `N#CC(C(=O)NC1CCCCC1)c1nc2ccccc2nc1N1CCN(c2ccccc2F)CC1` (centres undefined) are -45.2% (inactive), 1.44% and -45.5%.
As for `COC(=O)C(NC(=O)c1ccccc1)(Nc1nccs1)C(F)(F)F` (centres undefined), the growth inhibition is 60.8% (inactive) and the condensed nuclei is 9.01%. Also, the growth inhibition under setting [1] was 20.8%.
The corresponding values for `CCN(CC)C(=O)C1CCN(c2ncnc3c2cnn3-c2ccc(C)cc2C)CC1` are 63.8% (inactive), 6.87% and 64.7%.
Regarding `CN1CCN(c2ncnc3c2[nH]c2ccc(F)cc23)CC1`, the growth inhibition was 27.9% (inactive) and the condensed nuclei was found to be 6.32%. In addition, the growth inhibition under setting [1] was 14.8%.
As for `c1ccc(Cc2nn[nH]n2)cc1`, the growth inhibition was 14.9% (inactive) and the condensed nuclei stood at 4.71%. Also, the growth inhibition under setting [1] is -16.9%.
Consider `CN1CCCN=C1COC(=O)C(O)(c1ccccc1)C1CCCCC1` (centres undefined), for which the growth inhibition is -62.6% (inactive) and the condensed nuclei was 2.98%. Moreover, the growth inhibition under setting [1] stood at -21.5%.
With `CCOc1ccc2nc(NC(NC(C)=O)(C(=O)OC)C(F)(F)F)sc2c1` (centres undefined), the growth inhibition was -16.9% (inactive) and the condensed nuclei was 3.93%. Further, under setting [1], the growth inhibition is 18.6%.
As to `CCOc1cccc(-c2nn3c(-c4ccco4)nnc3s2)c1`, the growth inhibition is 19.2% (inactive) and the condensed nuclei stood at 6.05%. For the same compound, the growth inhibition under setting [1] was -9.06%.
On to `COC(=O)c1ccccc1NC(=O)CSc1nnc(-c2ccncc2)o1`, for which the growth inhibition was 11.7% (inactive) and the condensed nuclei came out at 4.89%. Under setting [1], the growth inhibition is -27.3%.
On to `CCOC(=O)CSc1nc(NC#N)nc(N(CC)CC)n1`, for which the growth inhibition is -10.6% (inactive) and the condensed nuclei stood at 2.47%. Moreover, the growth inhibition under setting [1] was -34.2%.
The corresponding values for `CC1(C(=O)CSc2n[nH]c(-c3ccccc3Cl)n2)CCC(=O)O1` (centres undefined) are -77.2% (inactive), 2.66% and -34.5%.
`CCN(CC)Cc1cc(C(C)=O)ccc1OCC(C)C`: the growth inhibition was -17.7% (inactive) and the condensed nuclei stood at 2.8%. Under setting [1], the growth inhibition was -47.7%.
For `COCCCNC(=O)C(C#N)c1nc2ccccc2nc1N1CCN(Cc2ccccc2)CC1` (centres undefined), the growth inhibition was 0% (inactive) and the condensed nuclei was 4.88%. The growth inhibition under setting [1] was 11.6%.
On to `CC[N+](C)(CC)CCOC(=O)C(O)(c1ccccc1)C1CCCCC1` (centres undefined), for which the growth inhibition was -74.7% (inactive) and the condensed nuclei was 4.12%. The growth inhibition under setting [1] was -22.9%.
As for `Cc1nc2sccn2c(=O)c1CCN1CCC(=C(c2ccc(F)cc2)c2ccc(F)cc2)CC1`, the growth inhibition is 93.1% (active) and the condensed nuclei was 24.1%. In addition, the growth inhibition under setting [1] was 84.8%.
Turning to `CC12CCC(C(=O)NCCCN3CCOCC3)(OC1=O)C2(C)C` (centres undefined), the growth inhibition is -26.1% (inactive) and the condensed nuclei was 1.65%. Further, under setting [1], the growth inhibition is -11.1%.
Consider `CCOC(=O)/C(C#N)=C1\Nc2ccccc2N=C1N(CC(C)C)CC(C)C`, for which the growth inhibition is 15.8% (inactive) and the condensed nuclei was 3.37%. For the same compound, under setting [1], the growth inhibition was -0.53%.
`CCN(CC)CCN1C(=O)C(=O)/C(=C(/O)c2c(C)[nH]c(C(=O)OC)c2C)C1c1cccc(OC)c1` (centres undefined): the growth inhibition was -109% (inactive) and the condensed nuclei turned out to be 4.61%. The growth inhibition under setting [1] was determined as -54.7%.
For `CCCCOC(=O)c1ccc(NC(=O)CSc2nncn2C)cc1`, in that order: 11.7% (inactive), 2.84% and -49.6%.
The corresponding values for `COc1ccccc1C(=O)N1CCCC1(C#N)c1ccccc1` (centres undefined) are -76.6% (inactive), 2.93% and -54.8%.
As for `COc1cccc(-c2nnc3sc(-c4ccc(Cl)cc4)nn23)c1`, the growth inhibition is -127% (inactive) and the condensed nuclei came to 8.69%. Further, under setting [1], the growth inhibition is -46.5%.
Consider `CCCCC(CCC(=O)Nc1ccc(C(=O)OC)cc1)C(=O)O` (centres undefined), for which the growth inhibition was 37.5% (inactive) and the condensed nuclei stood at 1.33%. For the same compound, the growth inhibition under setting [1] was -7.18%.
On to `Cc1ccc2[nH]c3c(N4CCCCCC4)ncnc3c2c1`, for which the growth inhibition is 96.5% (active) and the condensed nuclei came out at 39.6%. Further, the growth inhibition under setting [1] was 96%.
